Structures are written as SMILES.

Common to all, as to conditions: concentration: 1 μM, replicates: in singlicate; n = 1
The test system of assay [1] is DDR2.
The test system of assay [2] is T1, DLK.
T1 construct: gene MAP3K12

The subject of assay [3] is T2, DMPK2.
T2 construct: gene CDC42BPG

For assay [4], the system named is DMPK.
Assay [5] deals with T3, DRAK1.
T3 construct: gene STK17A

Assay [6] deals with T4, DRAK2.
T4 construct: gene STK17B

Assay [7] relates to DYRK1A.
Assay [8] relates to DYRK1B.
Assay [9] has as its system DYRK2.
The test system of assay [10] is EGFR.
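Note: KINOMEscan kinase panel screen.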

Turning to `O=C(Nc1ccccc1F)NC1CCN(c2ccnc(Nc3ccc(F)cc3)n2)C1` (stereo not shown) [GSK1379722], the “%Inh” value in assay [1] is given as 11%; in [2], 23%; in assay [3] it was 1%; in assay [4] it was 0%; in assay [5] it was 0%; in assay [6] it was 0%. Also, the “%Inh” value in [7] worked out at 19%; in [8], 22%; in assay [9] it was 0%; in [10], 0%.
Regarding `Clc1ccc(-c2cc(-c3c[nH]nc3-c3ccccn3)ccn2)cc1` [GW681251], the “%Inh” value in assay [1] is on record as 7%; in assay [2] it was 92.9%; in assay [3], 0%; in assay [4], 0%; in assay [5], 0%; in assay [6] it was 0%. Besides, the “%Inh” value amounted to 11% in [7], 0% in assay [8], 0% in assay [9] and 24% in assay [10].
As to `CCn1c(-c2ccncc2)nc2cnccc21` [SB-735216], the “%Inh” value in [1] came out at 7%; in assay [2], 0%; in assay [3], 0%; in assay [4], 0%; in [5], 0%; in assay [6] it was 2%. The “%Inh” value in assay [7] stood at 4%; in [8], 2%; in [9] it was 17%; in [10], 0%.
With `COc1ccc(NC(=O)c2ccc(-c3cc(-c4nnc(C)o4)ccc3C)cc2)cc1` [GW595885], the “%Inh” value in assay [1] is on record as 9%; in assay [2], 18%; in assay [3] it was 0%; in assay [4], 0%; in [5], 0%; in assay [6], 0%. Besides, the “%Inh” value is listed as 20% in [7], 0% in assay [8], 4% in [9] and 14% in assay [10].
On to `COc1ccc(Nc2nccc(N3CCC(NC(=O)Nc4ccc5c(c4)OCO5)C3)n2)cc1` (stereo not shown) [GSK1379745], for which the “%Inh” value in assay [1] was found to be 21%; in assay [2], 35%; in assay [3] it was 20%; in [4], 0%; in assay [5], 0%; in assay [6], 0%. For the same molecule, the “%Inh” value in assay [7] came out at 8%; in assay [8], 5%; in [9] it was 7%; in assay [10], 25%.
Take `O=C(NCCCN1CCCC1=O)c1cnc(NCc2cc(Cl)ccc2Cl)nc1NC1CCNCC1`: the “%Inh” value in assay [1] is 0%; in assay [2], 0%; in assay [3], 0%; in [4], 0%; in [5] it was 0%; in [6], 16%. Besides, the “%Inh” value is 0% in [7], 0% in assay [8], 0% in [9] and 20% in assay [10].
Consider `Cl.c1ccc(Cn2ncc3cc(Nc4ncnc5ccccc45)ccc32)cc1` [GW273749], for which the “%Inh” value is on record as 0% in assay [1]; 12% in assay [2]; 61% in [3]; 0% in assay [4]; 79% in assay [5]; 0% in assay [6]. In addition, the “%Inh” value worked out at 16% in assay [7], 8% in assay [8], 16% in [9] and 100% in [10].
Regarding `Cl.Cl.c1ccc(-c2cc3ccncc3cc2OC2CCNCC2)cc1` [GSK1122999], the “%Inh” value in assay [1] worked out at 0%; in assay [2], 31%; in assay [3] it was 18%; in [4], 0%; in assay [5], 21%; in [6], 0%. For the same molecule, the “%Inh” value in assay [7] came to 13%; in assay [8], 15%; in [9] it was 21%; in assay [10] it was 23%.
Regarding `Cc1ccc(O)cc1Nc1cc(C(F)(F)F)nc2ccc(-c3ccncc3)cc12` [GW630823], the “%Inh” value worked out at 0% in assay [1]; 0% in assay [2]; 4% in [3]; 0% in assay [4]; 21% in [5]; 11% in assay [6]. Also, the “%Inh” value worked out at 0% in assay [7], 7% in assay [8], 0% in assay [9] and 15% in [10].
For `Clc1cc(Nc2ncnc3cc[nH]c23)ccc1OCc1ccccn1`, the “%Inh” value in [1] stood at 0%; in [2], 40%; in assay [3] it was 0%; in assay [4], 9%; in assay [5] it was 48%; in assay [6] it was 20%. For the same molecule, the “%Inh” value was found to be 0% in assay [7], 17% in [8], 17% in assay [9] and 99.9% in assay [10].
As for `COc1cc2ncnc(Nc3ccc(OCc4ccccc4Br)c(Cl)c3)c2cc1OC.Cl` [GI261590], the “%Inh” value came out at 18% in [1]; 3% in [2]; 7% in [3]; 0% in [4]; 9% in [5]; 0% in [6]. For the same molecule, the “%Inh” value is 10% in assay [7], 0% in assay [8], 0% in [9] and 99.9% in [10].
Turning to `COC(=O)c1cccc(NC(=O)NCCNc2ccnc(Nc3ccc(F)cc3)n2)c1` [GSK1379883], the “%Inh” value in assay [1] is 17%; in assay [2], 31%; in [3], 8%; in [4], 0%; in [5], 0%; in [6], 0%. For the same molecule, the “%Inh” value in assay [7] is 0%; in [8] it was 14%; in assay [9], 5%; in assay [10] it was 3%.
Take `Fc1cccc(COc2ccc(Nc3ncnc4nn5ccccc5c34)cc2Cl)c1` [GW689066]: the “%Inh” value turned out to be 37% in assay [1]; 52% in [2]; 0% in assay [3]; 0% in assay [4]; 87% in assay [5]; 0% in [6]. In addition, the “%Inh” value is 8% in assay [7], 0% in [8] and 0% in assay [9].
On to `NC(=O)c1sc(-n2cnc3ccccc32)cc1OCc1ccccc1F` [GSK1024306], for which the “%Inh” value in assay [1] is recorded as 25%; in assay [2] it was 38%; in [3] it was 0%; in assay [4] it was 0%; in assay [5], 4%; in assay [6], 0%. The “%Inh” value amounted to 4% in assay [7], 0% in [8], 17% in assay [9] and 84% in [10].
With `Cc1ccc(C)c(NC(=O)NCCNc2ccnc(Nc3ccc(F)cc3)n2)c1` [GSK1379878], the “%Inh” value in [1] came out at 15%; in assay [2], 38%; in assay [3] it was 0%; in assay [4], 0%; in [5] it was 5%; in [6], 3%. Further, the “%Inh” value in [7] is on record as 0%; in [8] it was 1%; in assay [9], 3%; in assay [10], 10%.
Regarding `Nc1nc(-c2ccccn2)c(-c2ccnc3ccccc23)s1` [GW548057], the “%Inh” value is recorded as 33% in assay [1]; 45% in assay [2]; 10% in [3]; 0% in [4]; 0% in [5]; 3% in [6]. Further, the “%Inh” value was 1% in assay [7], 0% in assay [8], 9% in [9] and 16% in [10].
On to `Cl.Cn1ccc(-c2cccc(Nc3ccnc4cc(-c5nccs5)ccc34)c2)n1` [GW525701], for which the “%Inh” value worked out at 33% in assay [1]; 37% in [2]; 0% in assay [3]; 0% in assay [4]; 8% in [5]; 10% in [6]. The “%Inh” value in [7] was 12%; in [8] it was 16%; in assay [9], 0%; in [10], 11%.

The values are drawn from PMC5540273 (PLoS ONE, 2017).
